From PubChem BioAssay AID652142 (Molecular Libraries Program, Specialized Chemistry Center, …, 2013)
Screen size: about 2,400 compounds; fewer than 10 were called active. The rule behind the calls is not given here. A selection follows.

These compounds were tested against Rac GTPase-activating protein 1 (Homo sapiens) (UniProt Q9H0H5) (assay: inhibition of MgcRacGAP-stimulated Rac1 GTP hydrolysis – biochemical, inorganic phosphate detection, orthogonal assay, confirmation (AID 652142)). Settings: MgcRacGAP/Rac1F28L GTP hydrolysis, Biomol green phosphate; hits give high values.
Sequence of Rac GTPase-activating protein 1 (Homo sapiens) (Q9H0H5 whole entry, looked up): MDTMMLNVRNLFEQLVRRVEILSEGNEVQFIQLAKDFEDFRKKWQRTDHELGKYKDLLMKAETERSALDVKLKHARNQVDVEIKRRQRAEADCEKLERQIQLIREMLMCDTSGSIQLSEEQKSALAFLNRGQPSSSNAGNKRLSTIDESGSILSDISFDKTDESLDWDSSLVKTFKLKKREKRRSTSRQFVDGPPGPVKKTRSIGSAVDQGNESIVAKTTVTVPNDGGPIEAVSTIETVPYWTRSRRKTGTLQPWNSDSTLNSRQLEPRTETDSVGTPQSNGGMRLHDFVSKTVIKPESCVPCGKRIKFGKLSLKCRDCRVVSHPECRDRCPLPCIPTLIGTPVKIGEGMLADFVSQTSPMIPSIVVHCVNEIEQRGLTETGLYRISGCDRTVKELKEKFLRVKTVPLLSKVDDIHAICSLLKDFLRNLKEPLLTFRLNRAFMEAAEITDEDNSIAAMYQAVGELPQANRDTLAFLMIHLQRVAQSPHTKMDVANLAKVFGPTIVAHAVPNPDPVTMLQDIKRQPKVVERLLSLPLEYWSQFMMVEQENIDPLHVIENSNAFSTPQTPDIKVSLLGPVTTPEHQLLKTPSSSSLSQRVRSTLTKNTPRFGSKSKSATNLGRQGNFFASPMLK

inhibition, inactive:
C/C(=N\Nc1ccc(S(=O)(=O)N2CCCCC2)cn1)c1ccc(O)cc1 27.3%, COc1ccccc1N=NNc1ccccc1OC 28.7%, CC(C)(C)N1C(=O)c2ccc(C(=O)Nc3ccc(O)cc3)cc2C1=O 24.3%, Cn1c(-c2ccc3c(c2)OCO3)cnc1NCc1ccccc1Cl 27.7%, COc1cccc(Nc2nc(-c3ccc(O)cc3)cs2)c1 31.8%, C=CCn1c(=O)/c(=C/c2ccc(O)cc2)s/c1=C(/C#N)c1nnc2n1CCCCC2 18.2%, COc1ccc(CNc2ncc(-c3ccc(F)cc3)n2C)c2ccccc12 17.2%, CCOC(=O)/C(C#N)=C\c1c(OCC)n(CC)c2ccccc12 19.7%, Cc1cccc(C)c1OCCCCN1CCNCC1 32%, CC1(C)OC(=O)C(=NNc2ccc(O)cc2)C(=O)O1 20.7%, CCN(CC)S(=O)(=O)c1cccc(NC(=O)CNC2CCCCCC2)c1 31%, C#CCOCCOCCOCCNc1nc(N2CCN(C(=O)[C@H](CCCCN)n3cc([C@@H](N)CC(C)C)nn3)CC2)nc(N2CCN(C(=O)[C@H](CCCCN)n3cc([C@@H](N)CC(C)C)nn3)CC2)n1 39.7%, COc1cc(/C=C2\SC(=Nc3c(C)n(C)n(-c4ccccc4)c3=O)NC2=O)ccc1O 22.8%, Nc1ccc2nc(-c3ccccc3)[nH]c2c1 26.8%, Oc1ccc(Cl)cc1C=Nc1ccc2c3c(cccc13)CC2 29.6%, Nc1ccc(-c2nc3ccc(N)cc3s2)cc1 22.9%, COc1cc2[nH]c(=S)nc(NCCc3ccc(S(N)(=O)=O)cc3)c2cc1OC 17.7%, Cc1c(O)ccc(/C(Cc2ccc3ccccc3n2)=N\O)c1O 25.3%, Oc1ccc(/C=N/Nc2cc(N3CCOCC3)nc(N3CCOCC3)n2)cc1O 7.37%, Cc1ccccc1-c1ccc(Nc2ccc(N3CCOCC3)cc2)nn1 33.6%, CC1=NN(c2ccccc2)C(=O)/C1=C/C=C/C=C/N(C)C 21.7%, Cc1ccc(C2C=NN(c3ccccc3)C2=O)cc1 (configuration not stated) -3.99%, S=c1[nH]c2ccccc2n2c(=S)[nH]nc12 23.8%, O=C1CCCC/C1=C\Nc1ccc(O)cc1 30.3%, O=C(Nc1ccccc1C(=O)N/N=C/c1ccc(O)cc1)c1ccccc1 25.8%, Cc1ccc(Nc2n[nH]c(=S)s2)cc1 23.2%, C#CCOCCOCCOCCNc1nc(N2CCN(C(=O)[C@H](CCCCN)n3cc([C@@H](N)C(C)CC)nn3)CC2)nc(N2CCN(C(=O)[C@H](Cc3cc4ccccc4[nH]3)n3cc([C@@H](N)C(C)CC)nn3)CC2)n1 (some centres not stated) 54.2%
